Reference: PubChem BioAssay (NCI)
About 79,000 compounds went through this panel and 15% of them were active in at least one assay; those are over-represented in the sample as a whole. Values without a mark were called inactive. Activity calls are given as the source filed them. Cut-off read from the data, not from the text of the source: active = growth inhibition above about 70%; inactive = the rest.

How the values were obtained:
[1] = NCI Yeast Anticancer Drug Screen. Data for the rad52 strain (AID 147);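 note: 0% = growth of vehicle-treated control cultures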; settings: S. cerevisiae rad52 mutant growth inhibition, active compounds read high
Outline: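 Compounds are applied to a genetically defined yeast strain lacking normal DNA damage repair, and inhibition of growth is expressed relative to cultures given vehicle only.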

[2] = NCI Yeast Anticancer Drug Screen. Data for the wt1 strain (AID 149);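 note: 0% = growth of vehicle-treated wt1 cultures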; settings: S. cerevisiae wt1 strain (SPY 50644) growth inhibition, active compounds read high
Outline: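 wt1 strain grown with compound or vehicle; inhibition taken from the growth difference.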

[3] = NCI Yeast Anticancer Drug Screen. Data for the rad50EPP+ strain (AID 151);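 note: 0% = growth of vehicle-treated control cultures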; settings: S. cerevisiae rad50 mutant strain, active compounds read high
Outline: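 Compounds were applied to the rad50EPP+ yeast strain, which bears a defined DNA repair alteration, and growth inhibition was determined relative to vehicle-treated cultures.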

[4] = NCI Yeast Anticancer Drug Screen. Data for the mgt1 strain (AID 153); settings: S. cerevisiae mgt1 mutant growth inhibition, active compounds read high
Outline: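 Strain: mgt1 yeast, one of a set carrying defined DNA damage repair or cell cycle control alterations. Compound-treated growth compared with vehicle.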

[5] = NCI Yeast Anticancer Drug Screen. Data for the rad50 strain (AID 155);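 note: 0% = growth of vehicle-only cultures of the same strain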; settings: S. cerevisiae rad50 strain growth inhibition, active compounds read high
Outline: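 DNA repair mutant yeast, compound exposure, growth read-out; inhibition is taken relative to vehicle.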

[6] = NCI Yeast Anticancer Drug Screen. Data for the mec2-1 strain (AID 157); settings: S. cerevisiae mec2-1 strain, active compounds read high
Outline: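 Strain: mec2-1 (DNA repair/cell cycle alteration). Compound exposure, then growth measured; inhibition expressed relative to vehicle.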

[7] = NCI Yeast Anticancer Drug Screen. Data for the rad14 strain (AID 159);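 note: 0% = growth of vehicle-treated control cultures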; settings: S. cerevisiae rad14 strain growth inhibition, active compounds read high
Outline: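 DNA repair-defective yeast, compound-exposed; % growth inhibition derived by comparison with vehicle-treated controls.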

[8] = NCI Yeast Anticancer Drug Screen. Data for the sgs1 mgt1 strain (AID 161);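 note: 0% = growth of cultures given vehicle only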; settings: S. cerevisiae sgs1 mgt1 strain, active compounds read high
Outline: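 Read-out: growth inhibition vs vehicle controls. Cells: mutant yeast strain deficient in DNA damage repair.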

[9] = NCI Yeast Anticancer Drug Screen. Data for the CLN2oe strain (AID 163);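 note: 0% = growth of vehicle-only control cultures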; settings: S. cerevisiae CLN2oe strain, active compounds read high
Outline: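 Growth of a genetically modified yeast strain is measured after compound exposure and compared with cultures given vehicle alone.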

[10] = NCI Yeast Anticancer Drug Screen. Data for the cln2 rad14 strain (AID 165);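 note: 0% = growth equal to vehicle treated cultures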; settings: S. cerevisiae cln2 rad14 strain, active compounds read high
Outline: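 Compounds are applied to the cln2 rad14 yeast strain, and growth is then compared with that of vehicle-treated cultures to give inhibition.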

[11] = NCI Yeast Anticancer Drug Screen. Data for the bub3 strain (AID 167); settings: S. cerevisiae bub3 mutant strain, active compounds read high
Outline: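 In this screen, a yeast mutant lacking normal mitotic checkpoint function is challenged with compound. Relative growth versus vehicle gives the inhibition value.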

[12] = NCI Yeast Anticancer Drug Screen. Data for the wt2 strain (AID 169);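 note: 0% = growth of vehicle-treated yeast cultures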; settings: S. cerevisiae wt2 strain growth inhibition, active compounds read high
Outline: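 This strain belongs to a panel of yeast strains with defined genetic alterations in DNA damage repair or cell cycle control. Compounds are applied, and growth inhibition is measured against vehicle-treated cultures.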

[13] = NCI Yeast Anticancer Drug Screen. Data for the mlh1 strain (AID 171);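 note: 0% = growth of vehicle-treated control cultures of the same strain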; settings: S. cerevisiae mlh1 strain growth inhibition, active compounds read high
Outline: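 Growth of the mutant yeast strain after compound exposure, expressed as inhibition relative to vehicle-only controls.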

[14] = NCI Yeast Anticancer Drug Screen. Data for the sgs1 strain (AID 173);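 note: 0% = growth of vehicle-only control cultures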; settings: S. cerevisiae sgs1 mutant, active compounds read high
Outline: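 Growth of a yeast strain bearing a defined genetic alteration is measured after compound treatment. Inhibition is expressed relative to vehicle-only controls.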

[15] = NCI Yeast Anticancer Drug Screen. Data for the mlh1 rad18 strain (AID 175); settings: S. cerevisiae mlh1 rad18 strain growth inhibition, active compounds read high
Outline: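 Read-out is yeast growth inhibition, calculated against vehicle-only controls. The compound was applied to a strain engineered with DNA damage repair alterations.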

[16] = NCI Yeast Anticancer Drug Screen. Data for the rad18 strain (AID 177); settings: S. cerevisiae rad18 mutant growth inhibition, active compounds read high
Outline: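 Growth of the mutant yeast strain after compound exposure, normalised to vehicle-only cultures.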

[17] = at 5.0 µM (retest, dose inferred, filed as 0.5)
[18] = at 50.0 µM (retest, dose inferred, filed as 5.0)

SMILES: OC(c1ccccc1)(c1ccccc1)c1nccc2ccccc12
- growth inhibition ([1]; at 1.2 µM): 40%
- growth inhibition ([1]; at 3.7 µM): 39%
- growth inhibition ([1]; at 11.0 µM): 48%
- growth inhibition ([1]; at 33.0 µM): 62%
- growth inhibition ([1]; at 100.0 µM): 81% (active)
- growth inhibition ([2]; at 1.2 µM): 3%
- growth inhibition ([2]; at 3.7 µM): -3%
- growth inhibition ([2]; at 11.0 µM): 26%
- growth inhibition ([2]; at 33.0 µM): -2%
- growth inhibition ([2]; at 100.0 µM): 29%
- growth inhibition ([3]; at 1.2 µM): 14%
- growth inhibition ([3]; at 3.7 µM): 14%
- growth inhibition ([3]; at 11.0 µM): 32%
- growth inhibition ([3]; at 33.0 µM): 13%
- growth inhibition ([3]; at 100.0 µM): 0%
- growth inhibition ([4]; at 1.2 µM): -11%
- growth inhibition ([4]; at 3.7 µM): 8%
- growth inhibition ([4]; at 11.0 µM): 11%
- growth inhibition ([4]; at 33.0 µM): 15%
- growth inhibition ([4]; at 100.0 µM): 51%
- growth inhibition ([5]; at 1.2 µM): 4%
- growth inhibition ([5]; at 3.7 µM): 15%
- growth inhibition [5, 17]: 14%
- growth inhibition ([5]; at 11.0 µM): 24%
- growth inhibition ([5]; at 33.0 µM): 39%
- growth inhibition [5, 18]: 50%
- growth inhibition ([5]; at 50.0 µM): 67.7%
- growth inhibition ([5]; at 100.0 µM): 70% (active)
- growth inhibition ([6]; at 1.2 µM): 0%
- growth inhibition ([6]; at 3.7 µM): 3%
- growth inhibition [6, 17]: 2%
- growth inhibition ([6]; at 11.0 µM): 9%
- growth inhibition ([6]; at 33.0 µM): 7%
- growth inhibition [6, 18]: 40%
- growth inhibition ([6]; at 50.0 µM): 75% (active)
- growth inhibition ([6]; at 100.0 µM): 49%
- growth inhibition ([7]; at 1.2 µM): 3%
- growth inhibition ([7]; at 3.7 µM): 2%
- growth inhibition ([7]; at 11.0 µM): 3%
- growth inhibition ([7]; at 33.0 µM): 3%
- growth inhibition ([7]; at 100.0 µM): 39%
- growth inhibition [8, 17]: -4%
- growth inhibition [8, 18]: 58%
- growth inhibition ([8]; at 50.0 µM): 71.5% (active)
- growth inhibition ([9]; at 1.2 µM): 25%
- growth inhibition ([9]; at 3.7 µM): 34%
- growth inhibition ([9]; at 11.0 µM): 28%
- growth inhibition ([9]; at 33.0 µM): 35%
- growth inhibition ([9]; at 100.0 µM): 59%
- growth inhibition [10, 17]: 6%
- growth inhibition [10, 18]: 7%
- growth inhibition ([10]; at 50.0 µM): 55.4%
- growth inhibition ([11]; at 1.2 µM): 14%
- growth inhibition ([11]; at 3.7 µM): 22%
- growth inhibition [11, 17]: 0%
- growth inhibition ([11]; at 11.0 µM): 25%
- growth inhibition ([11]; at 33.0 µM): 25%
- growth inhibition [11, 18]: 45%
- growth inhibition ([11]; at 50.0 µM): 60.6%
- growth inhibition ([11]; at 100.0 µM): 75% (active)
- growth inhibition ([12]; at 1.2 µM): -56%
- growth inhibition ([12]; at 3.7 µM): -17%
- growth inhibition ([12]; at 11.0 µM): -31%
- growth inhibition ([12]; at 33.0 µM): -21%
- growth inhibition ([12]; at 100.0 µM): 38%
- growth inhibition ([13]; at 1.2 µM): -2%
- growth inhibition ([13]; at 3.7 µM): 12%
- growth inhibition ([13]; at 11.0 µM): 5%
- growth inhibition ([13]; at 33.0 µM): 14%
- growth inhibition ([13]; at 100.0 µM): 54%
- growth inhibition ([14]; at 1.2 µM): 15%
- growth inhibition ([14]; at 3.7 µM): 3%
- growth inhibition ([14]; at 11.0 µM): 4%
- growth inhibition ([14]; at 33.0 µM): 16%
- growth inhibition ([14]; at 100.0 µM): 71% (active)
- growth inhibition [15, 17]: 12%
- growth inhibition [15, 18]: 74% (active)
- growth inhibition ([15]; at 50.0 µM): 51%
- growth inhibition ([16]; at 1.2 µM): 0%
- growth inhibition ([16]; at 3.7 µM): 14%
- growth inhibition ([16]; at 11.0 µM): 27%
- growth inhibition ([16]; at 33.0 µM): 55%
- growth inhibition ([16]; at 100.0 µM): 63%

SMILES: O=S(=O)(NNc1ccccc1)c1ccccc1
- growth inhibition ([1]; at 1.2 µM): -1%
- growth inhibition ([1]; at 3.7 µM): 4%
- growth inhibition ([1]; at 11.0 µM): 15%
- growth inhibition ([1]; at 33.0 µM): 62%
- growth inhibition ([1]; at 100.0 µM): 97% (active)
- growth inhibition ([2]; at 1.2 µM): -1%
- growth inhibition ([2]; at 3.7 µM): -1%
- growth inhibition ([2]; at 11.0 µM): 4%
- growth inhibition ([2]; at 33.0 µM): 11%
- growth inhibition ([2]; at 100.0 µM): 45%
- growth inhibition ([3]; at 1.2 µM): -1%
- growth inhibition ([3]; at 3.7 µM): 1%
- growth inhibition ([3]; at 11.0 µM): 14%
- growth inhibition ([3]; at 33.0 µM): 71% (active)
- growth inhibition ([3]; at 100.0 µM): 94% (active)
- growth inhibition ([4]; at 1.2 µM): -3%
- growth inhibition ([4]; at 3.7 µM): -1%
- growth inhibition ([4]; at 11.0 µM): 8%
- growth inhibition ([4]; at 33.0 µM): 14%
- growth inhibition ([4]; at 100.0 µM): 82% (active)
- growth inhibition ([5]; at 1.2 µM): 4%
- growth inhibition ([5]; at 3.7 µM): 18%
- growth inhibition [5, 17]: -20%
- growth inhibition ([5]; at 11.0 µM): 27%
- growth inhibition ([5]; at 33.0 µM): 60%
- growth inhibition [5, 18]: 16%
- growth inhibition ([5]; at 50.0 µM): 73.5% (active)
- growth inhibition ([5]; at 100.0 µM): 95% (active)
- growth inhibition ([6]; at 1.2 µM): -6%
- growth inhibition ([6]; at 3.7 µM): -5%
- growth inhibition [6, 17]: -12%
- growth inhibition ([6]; at 11.0 µM): -3%
- growth inhibition ([6]; at 33.0 µM): 26%
- growth inhibition [6, 18]: 15%
- growth inhibition ([6]; at 50.0 µM): 19.1%
- growth inhibition ([6]; at 100.0 µM): 92% (active)
- growth inhibition ([7]; at 1.2 µM): -2%
- growth inhibition ([7]; at 3.7 µM): 3%
- growth inhibition ([7]; at 11.0 µM): 8%
- growth inhibition ([7]; at 33.0 µM): 18%
- growth inhibition ([7]; at 100.0 µM): 44%
- growth inhibition [8, 17]: 0%
- growth inhibition [8, 18]: 9%
- growth inhibition ([8]; at 50.0 µM): 36.6%
- growth inhibition ([9]; at 1.2 µM): 0%
- growth inhibition ([9]; at 3.7 µM): -1%
- growth inhibition ([9]; at 11.0 µM): 5%
- growth inhibition ([9]; at 33.0 µM): 34%
- growth inhibition ([9]; at 100.0 µM): 85% (active)
- growth inhibition [10, 17]: -44%
- growth inhibition [10, 18]: -3%
- growth inhibition ([10]; at 50.0 µM): 16.1%
- growth inhibition ([11]; at 1.2 µM): -4%
- growth inhibition ([11]; at 3.7 µM): -7%
- growth inhibition [11, 17]: -4%
- growth inhibition ([11]; at 11.0 µM): 1%
- growth inhibition ([11]; at 33.0 µM): 45%
- growth inhibition [11, 18]: 23%
- growth inhibition ([11]; at 50.0 µM): 11.7%
- growth inhibition ([11]; at 100.0 µM): 93% (active)
- growth inhibition ([12]; at 1.2 µM): -2%
- growth inhibition ([12]; at 3.7 µM): -1%
- growth inhibition ([12]; at 11.0 µM): 2%
- growth inhibition ([12]; at 33.0 µM): 16%
- growth inhibition ([12]; at 100.0 µM): 67%
- growth inhibition ([13]; at 1.2 µM): -5%
- growth inhibition ([13]; at 3.7 µM): -3%
- growth inhibition ([13]; at 11.0 µM): -2%
- growth inhibition ([13]; at 33.0 µM): 14%
- growth inhibition ([13]; at 100.0 µM): 74% (active)
- growth inhibition ([14]; at 1.2 µM): -1%
- growth inhibition ([14]; at 3.7 µM): -1%
- growth inhibition ([14]; at 11.0 µM): 6%
- growth inhibition ([14]; at 33.0 µM): 34%
- growth inhibition ([14]; at 100.0 µM): 90% (active)
- growth inhibition [15, 17]: -25%
- growth inhibition [15, 18]: 51%
- growth inhibition ([15]; at 50.0 µM): 54.5%
- growth inhibition ([16]; at 1.2 µM): -1%
- growth inhibition ([16]; at 3.7 µM): 3%
- growth inhibition ([16]; at 11.0 µM): 22%
- growth inhibition ([16]; at 33.0 µM): 47%
- growth inhibition ([16]; at 100.0 µM): 91% (active)
